Results from PubChem BioAssay AID743398 (Broad Institute, 2014).
About 3,600 (1.2%) of roughly 300,000 compounds were called active. The sample holds actives, similar compounds and a random draw of the others, so the mix is not that of the screen. No stated cut-off is given here; in the data, active means activation above about 30% (passing the limit was not always enough); inconclusive means no clear call, values can overlap the other calls. Where a SMILES comes first, the peptide text is derived from it. [ ]: non-standard residue; d: D form. The star is where a group is joined. PhAc = O=C(Cc1ccccc1)*

assay: activation of beta-catenin signaling reporter – cell-based, plate reader, single point, primary screen (AID 743398); settings: Wnt/beta-catenin reporter cell assay, activator, at 9.35 µM, stronger effect = higher value;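 further: 0% = neutral control wells and 100% = positive control wells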

Row | Structure (SMILES) | activation
1 | O=C(c1cc(COc2ccc(F)cc2F)on1)N1CCOCC1 | 12.4% (inactive)
2 | O=C(/C=C/c1cnc2ccccc2n1)NC1CCCCCC1 | 49.2% (active)
3 | Cc1ccc(Nc2nc(-c3ccc(O)cc3O)cs2)nc1 | 59.5% (active)
4 | CCN(CC)CCN(C)C(c1ccnc2ccccc12)c1nnnn1-c1ccc2c(c1)OCCO2 (configuration not stated) | -2.38% (inactive)
5 | CC(C)(C)S(=O)N1Cc2cc(C(=O)NCCCN3CCOCC3)nc(-c3cccc(-c4cc5ccccc5o4)c3)c2[C@H]1CCO (some centres not stated) | -3.72% (inactive)
6 | COc1ccc(/C=N/NS(=O)(=O)c2ccc(NC(C)=O)cc2)cc1 | 0.428% (inactive)
7 | CSCCC(NC(=O)COc1ccccc1)C(=O)N1CCN(c2cccc(C(F)(F)F)c2)CC1 (configuration not stated) | -3.61% (inactive)
8 | Cc1nonc1NC(=O)c1oc2ccccc2c1C | 8.7% (inactive)
9 | CC1(C(=O)Nc2cccnc2)Cc2c(-c3ccccc3)ccnc2O1 (configuration not stated) | -1.45% (inactive)
10 | CC(C)CNC(=O)c1cc(-c2ccc(Br)cc2)on1 | 26.3% (inactive)
11 | CC1(Oc2cccc(F)c2)CCN(Cc2ccccc2OC(F)F)C1 (configuration not stated) | 0.111% (inactive)
12 | COC(=O)c1c(NC(C)=O)sc(C(=O)Nc2ccccc2OC)c1C | -1.17% (inactive)
13 | CCCCc1c(-c2ccc(Cl)cc2)ncn1CCc1ccccc1OC | -10.4% (inactive)
14 | CC(C)(C)n1cnnc1Sc1ccc([N+](=O)[O-])cn1 | 37.4% (active)
15 | O=C(Nc1ccc(NC(=O)c2ccccc2F)cc1)c1ccccc1F | -1.97% (inactive)
16 | CC(C)C[C@@H](NC(=O)[C@H]1CCCN1C(=O)Cc1ccccc1)C(N)=O (PhAc-[dP]-[dL]-NH2) | 0.192% (inactive)
17 | O=C(NCc1ccccc1)[C@H]1CCCN1C(=O)[C@H]1CCCN1C(=O)c1cc(F)cc(F)c1 | 0.924% (inactive)
18 | CCN1C(=O)[C@@H]2[C@@H]3CN(S(=O)(=O)c4ccccc4C)[C@@H](c4ccc(Cl)cc4)[C@@H]3C(=O)C[C@@H]2C1=O | -1.76% (inactive)
19 | O=c1[nH]c(-c2ccccc2)cn1C1CCN(Cc2ccc(-c3nc4ccc(F)cc4nc3-c3ccccc3)cc2)CC1 | 0.441% (inactive)
20 | Cc1cc2nc(-c3ccc(F)cc3)c(Cc3ccsc3)n2c(C)c1Br | -0.642% (inactive)
21 | COc1ccc(Nc2ccc3ccccc3c2)cc1 | 50.4% (active)
22 | O=C(NS(=O)(=O)c1cccs1)[C@H]1O[C@@H](n2ccc(=O)[nH]c2=O)[C@H](O)[C@@H]1O | -2.42% (inactive)
23 | Cc1csc(NC(=O)C2=COCCO2)n1 | 5.46% (inactive)

Row | Structure (SMILES) | activation
24 | CCOC(=O)c1cn[nH]c1NC(=S)Nc1ccccc1 | 48.2% (active)
25 | CCCCCCn1c(=O)n2n(c1=O)C[C@]1(OC(=O)NCc3ccc(OC)c(OC)c3)CN(S(=O)(=O)c3ccc(C)cc3)C[C@]1(O)C2 | -4.95% (inactive)
26 | O=C(/C(=C/c1cccc(Cl)c1)c1nc2ccccc2[nH]1)c1ccccc1 | 27.7% (inactive)
27 | CCOC(=O)[C@]12CCCC=C1N(Cc1ccc(Cl)cc1Cl)C(=O)[C@H](CC(=O)N1CCCCC1)C2 | -0.046% (inactive)
28 | CC(=O)Nc1ccc(C=CC(=O)c2ccc([N+](=O)[O-])cc2)cc1 | -6.15% (inactive)
29 | O=C(O)c1cc([N+](=O)[O-])c(Nc2cccc3ccccc23)c([N+](=O)[O-])c1 | 0.153% (inactive)
30 | Cc1c(C(=O)Nc2ccccn2)oc2ccc(Br)cc12 | 34.7% (active)
31 | CCCCCn1nnnc1-c1nc2cc3ccccc3cc2[nH]c1=O | -1.88% (inactive)
32 | Cc1cccc(OCCC(=O)Nc2ccccc2C(N)=O)c1 | 1.98% (inactive)
33 | CCOC(=O)N1CCC(Nc2c(NCCN3CCN(c4cccc(Cl)c4)CC3)c(=O)c2=O)CC1 | -0.679% (inactive)
34 | CCCCN1Cc2c(nc3cc(-c4ccccc4)[nH]n3c2=O)C1=O | 0.267% (inactive)
35 | Cc1ccc(C(=O)Nc2nnc(-c3ccncc3)s2)o1 | 2.92% (inactive)
36 | CCOC(=O)N1CCC(Nc2c(NCCCN3CCN(CC)CC3)c(=O)c2=O)CC1 | 1.91% (inactive)
37 | O=C(CCCN1C(=O)C(c2ccccc2)Oc2cccnc21)Nc1ccccc1Br (configuration not stated) | -1.84% (inactive)
38 | CCN(CCn1cccn1)Cc1cn[nH]c1-c1ccc(OC)cc1F | 33.5% (active)
39 | CO[C@@H]1CN(C)C(=O)c2cc(NC(=O)Nc3cc(F)ccc3F)ccc2OC[C@H](C)N(C(=O)c2ccccn2)C[C@@H]1C | -7.29% (inactive)
40 | O=C(CNC(=O)c1ccc(F)cc1)c1ccccc1 | 12.3% (inactive)
41 | CN1C(=O)C2CC(O)C(SC3CC4C(=O)N(C)C(=O)C4CC3O)CC2C1=O (configuration not stated) | -1.16% (inactive)
42 | O=C(CNC(=O)c1ccccc1)Oc1ccc([N+](=O)[O-])cc1 | -0.597% (inactive)
43 | O=C(NC(=O)N1CCSCC1)c1c(Cl)cccc1Cl | 31.3% (active)
44 | COc1ccc(C(C)(O)c2nc(-c3cc(F)cc(F)c3)cs2)cc1 (configuration not stated) | -1.38% (inactive)
45 | O=C1Nc2ccccc2NC(c2ccc3c(c2)OCO3)=C1N(Cc1ccc(F)cc1)C(=O)c1ccco1 | -2.97% (inactive)
46 | COc1ccc(OCCCn2cccc2/C=C2/C(=N)N3OC(C)=CC3=NC2=O)cc1 | 21% (inactive)

Row | Structure (SMILES) | activation
47 | CC[C@H](C)[C@H]1CNC(=O)C(=O)N1CC1CCN(CCc2ccc(OC)c(OC)c2)CC1 | -3.36% (inactive)
48 | Cc1cc(C)nc(Nc2cc([N+](=O)[O-])ccc2C)n1 | -0.166% (inactive)
49 | COc1cc(Cl)ccc1OCc1cc(C(=O)N2CC[C@@H]3CCCC[C@H]3C2)no1 | 18.3% (inactive)
50 | Cn1cnnc1SCC(=O)Nc1ccc(N2CCOCC2)cc1 | -1.68% (inactive)
51 | CCCCOc1ccc(-c2nnc(-c3ccco3)o2)cc1 | 46.7% (active)
52 | CCN(CC)C(=O)CSc1ncnc2c1cnn2-c1ccccc1 | 61.3% (active)
53 | O=C(Nc1ccccc1F)c1ccc2c(c1)OCO2 | 44% (active)
54 | O=C(COC(=O)c1ccc(O)cc1O)NC(=O)c1ccccc1 | -3.61% (inactive)
55 | Cc1nc2ccc(NC(=O)C3CCCCC3)cc2s1 | 15.2% (inactive)
56 | Cc1ccc([C@H]2N[C@]3(CCCN(Cc4ccccc4)C3=O)[C@H]3C(=O)N(Cc4ccccc4)C(=O)[C@@H]23)cc1 | -1.11% (inactive)
57 | CCOC(=O)c1cccc(NC(=O)CCOc2ccccc2)c1 | -0.119% (inactive)
58 | Cc1cccc(C(=O)C(O)(c2ccccc2)C2CCCCC2=O)c1 (configuration not stated) | -5.91% (inactive)
59 | Oc1cccc2cc(-c3ccncc3)cnc12 | 4.6% (inactive)
60 | O=C(NCCC1=CCCCC1)c1ccc(Cl)c([N+](=O)[O-])c1 | 12.3% (inactive)
61 | O=C(COc1ccc([N+](=O)[O-])cc1)Nc1ccc(N2CCCC2)cc1 | -2.41% (inactive)
62 | O=C(Nc1ccc2ccccc2c1[N+](=O)[O-])c1ccccc1 | 55.8% (active)
63 | Cc1ccc(C(=O)c2c(NC(=O)c3ccncc3)sc3c2CCCC3)cc1 | 38.4% (active)
64 | C=CCNC(=O)c1ccc(C)c(Br)c1 | -0.707% (inactive)
65 | Cc1ccc2nc(CN(C)C(=O)[C@@H](Cc3ccccc3)NC(=O)[C@H]3O[C@@H](n4ccc(=O)[nH]c4=O)[C@H](O)[C@@H]3O)[nH]c2c1 | -3.23% (inactive)
66 | Cc1ccc(C(=O)NCC(=O)O)s1 | 0.419% (inactive)
67 | Cc1ccc(C(=O)NNC(=O)c2ccc3c(c2)OCCO3)cc1 | 43.9% (active)
68 | CCOC(=O)N(C)c1c(CC)nc2c(OCc3ccccc3C(=O)OC)cccn12 | 4.08% (inactive)
69 | C=CCNC(=O)/C=C/c1ccc(C(C)C)cc1 | 42.6% (active)

Row | Structure (SMILES) | activation
70 | O=C(c1ccc(Cl)cc1)n1cnc2ccccc21 | 0.992% (inactive)
71 | Cc1cc(Br)cn2c(Cc3ccccc3C(F)(F)F)c(-c3ccc(C#N)cc3)nc12 | -2.44% (inactive)
72 | COCCCn1c(C(=O)NC2CCCCC2)cc2c(=O)n3cccc(C)c3nc21 | -1.3% (inactive)
73 | COC(=O)C1=C(C)N(Cc2ccccc2C(F)(F)F)C(=NCc2ccc(C(F)(F)F)cc2)NC1c1ccc(F)cc1 (configuration not stated) | -3.9% (inactive)
74 | CCCCOCCCNC(=O)C[C@@H]1C[C@@]2(C(=O)OCC)CCCC=C2N(CCC2=CCCCC2)C1=O | -4.42% (inactive)
75 | COc1cccc(OCc2cc(C(=O)N3CCN(C(=O)c4ccco4)CC3)no2)c1 | 31.4% (active)
76 | CC(C)(C)CC(=O)Nc1nc(C(N)Cc2ccc(C(F)(F)F)cc2)cs1 (configuration not stated) | -3.02% (inactive)
77 | C[C@H]([C@@H](O)[C@@H](O)[C@@H](C)C(C)(C)C)[C@H]1CC[C@H]2C3CC[C@H]4C[C@H](OS(=O)(=O)O)[C@@H](OS(=O)(=O)O)C[C@]4(C)[C@H]3CC[C@]12C (some centres not stated) | -0.623% (inactive)
78 | COCCNC(=S)N(C)[C@H]1C[C@H]2c3[nH]c4ccccc4c3CCN2C[C@H]1[C@H](C)O | -0.111% (inactive)
79 | Cc1ccc(NC(=O)CN(C)CC(=O)Nc2cccc(F)c2)cc1[N+](=O)[O-] | -4.16% (inactive)
80 | COc1ccccc1Cc1c(-c2ccc(F)cc2)nc2ccc(C)cn12 | 13% (inactive)
81 | CCC(=O)Nc1ccc2nn(-c3ccc(F)cc3)nc2c1 | 51% (active)
82 | CCCc1nc2c3ccccc3ccn2c1Cc1ccccc1C(F)(F)F | -0.94% (inactive)
83 | CCOC(=O)c1ccc(-c2ccc3ncnc(N(C)Cc4sccc4C)c3c2)o1 | 7.57% (inactive)
84 | Cc1ccc(NC(=O)Nc2cccnc2)cc1 | 8.59% (inactive)
85 | COc1ccc2nc(N3CCN(C(=O)c4ccc([N+](=O)[O-])o4)CC3)sc2c1 | 2.35% (inactive)
86 | COc1ccc(C(=O)N2CCCCC2c2cc(C(=O)Nc3ccccc3)no2)cc1 (configuration not stated) | -2.86% (inactive)
87 | COc1ccc(C2=CN(Cc3ccccc3)C(c3ccc(OC)cc3)CC2=O)cc1 (configuration not stated) | -3.3% (inactive)
88 | O=C(NCc1ccccc1Cl)c1csc([C@@H]2O[C@H](CO)[C@@H](O)[C@H]2O)n1 | -2.52% (inactive)
89 | N#CC1=C(N)N(c2ccccc2)C2=C(C(=O)CCC2)C1c1ccccc1 (configuration not stated) | -0.648% (inactive)
90 | CCOc1ccc(/C(O)=C2\C(=O)C(=O)N(c3ccc(OC)cc3)C2c2ccccc2[N+](=O)[O-])cc1 (configuration not stated) | 53.5% (active)
91 | COC(=O)c1ccc(CN2C(=O)[C@]3(OCCC=C[C@H]3C)c3c(Br)cccc32)cc1 | -10.3% (inactive)
92 | COc1cc(/C=N/N2CCN(c3ccccc3)CC2)ccc1OC(C)=O | 3.52% (inactive)
